The whole screen tested about 52,000 compounds, of which about 1,700 (3.3%) were called active. The sample holds actives, similar compounds and a random draw of the others, so the mix is not that of the screen. Cut-off read from the data, not from the text of the source: active = survival mostly below about 52% (no sharp cut-off); inactive = mostly above about 56%.

The values below come from PubChem BioAssay AID463173 (ICCB-Longwood Screening Facility, Harvard Medical School, 2010).

The test deals with Wild type. The experiment in a line: growth inhibition of S. aureus wild type versus tarO mutant, primary screen, teichoic acid synthesis inhibitors, RN4220, OD600 (AID 463173). The settings on record: S. aureus RN4220 wild type/DeltatarO growth, OD600, 18 h, stronger effect = lower value, screened at 18.75 µg/mL (by protocol).
Take `Cc1nn2c(-c3ccccc3)cc(-c3ccccc3)nc2c1-c1ccc(Cl)cc1`: the survival was 86% (inactive).
For `O=C(CCC1CCCC1)N1CCN(C(=O)Cc2ccccc2)CC1`, the survival was 94% (inactive).
With `O=C1CC2CCCC(CN1)N2CC(=O)NCc1ccco1` (stereo not given), the survival was 104% (inactive).
Take `N#CCOc1nc(OCC#N)nc(OCC#N)n1`: the survival was -1% (active).
For the compound `COc1cc(C(c2nnnn2Cc2ccco2)N2CCN(C3CCCC3)CC2)cc(OC)c1OC` (stereo not given), the survival was 107% (inactive).
The result for `Cc1ccc2oc(-c3cc(N=C/C=C/c4ccc5c(c4)OCO5)ccc3O)nc2c1` reads 113% (inactive); that for `CCOC(=O)C1(CC)C(=O)OC(C(=O)NC2CCCCC2)C1C` (stereo not given), 112% (inactive).
With `Cc1nc(-c2cccc(F)c2)sc1CCNC(=O)C(=O)Nc1ccc2c(c1)OCCO2` the figure was 68% (inactive).
Consider `CCOC(=O)c1c(S(=O)(=O)NCC(=O)N2CCN(c3ccccc3)CC2)c(C)n(C)c1C`, for which the survival was 112% (inactive).
The result for `CC1CCCN(c2nc3c(-c4ccc(Cl)cc4)nnn3c3ccccc23)C1` (stereo not given) reads 83% (inactive).
The result for `COc1ccc(OC)c(-c2nc3c(C#N)c[nH]n3c2NC2CCCCC2)c1` reads 102% (inactive).
With `CC(=O)N1CCCc2cc(S(=O)(=O)N(C)CC(=O)Nc3cccc(Cl)c3C)ccc21` the figure was 68% (inactive); with `Cc1ccc(OCCCn2c(CCNC(=O)C3CCCCC3)nc3ccccc32)c(C)c1`, 95% (inactive); with `Cc1ccc(-c2ccc(=O)n(CC(=O)NCCc3ccccc3)n2)cc1`, 65% (inactive).
As to `CCOC(=O)c1ccc(N2CCN(c3ccc(F)cc3)CC2)c(NC(=O)Nc2cccc(OC)c2)c1`, the survival was 67% (inactive).
Consider `CCOC(=O)c1sc(NC(=O)c2c(-c3ccccc3)c(-c3ccccc3)nn(C)c2=O)nc1C`, for which the survival was 71% (inactive).
As to `Cc1ccn2c(Nc3ccccc3C)c(-c3ccccc3)nc2c1`, the survival is -3% (active).
With `O=C(NCC1CCN(Cc2cccc(Cl)c2)CC1)Nc1ccc(F)c(Cl)c1` the figure was 14% (active).
With `CCC(C)NC(=O)c1ccc2c(c1)N(Cc1ccccc1)C(=O)c1ccccc1S2(=O)=O` (stereo not given) the figure was 85% (inactive).
The result for `COCCn1c(CCC(=O)Nc2ccc(OC)c(OC)c2)nc2cccnc21` reads 90% (inactive); that for `Cc1ccccc1Cn1nnc2c(=O)[nH]c(C3CCN(C(=O)c4ccc(F)cc4)CC3)nc21`, 74% (inactive); that for `COC(=O)c1ccc(Cl)cc1NC(=O)NCCc1c(C)nn(C)c1C`, 55% (inactive).
As for `Cc1ccc(Nc2nc3ccccc3c3nncn23)cc1C`, the survival was 3% (active).
With `CCc1ccc(-c2cc(C)no2)cc1S(=O)(=O)Nc1cc(OC)c(OC)c(OC)c1` the figure was 83% (inactive); with `O=c1cccc2n1CC1CC(C2)N(c2nc(N3CCCCC3)nc(N3CCCCC3)n2)C1` (stereo not given), 104% (inactive).
